In PubChem BioAssay AID1851 (National Center for Advancing Translational Sciences (NCATS), 2009):
About 5,800 (36%) of roughly 16,000 compounds were called active. Another 23% or so got no clear call; they are omitted. The list shows a part of the results. Values without a mark were called inactive. Calls come from the whole dose curve; as a rule, active = well fitted curve in the direction sought with a large enough effect; inconclusive = small, poorly fitted or top-dose-only effect, or effect the other way; inactive = no such curve, though single readings can be large or run the other way.

Biological target: Cytochrome P450 2C19 (Homo sapiens) (UniProt P33261)
Assay: Cytochrome panel assay with activity outcomes
Settings: recombinant CYP, pro-luciferin dealkylation, luminescence, p450-cyp2c19; series mostly up to 57.1 µM; activity, negative = inhibition: at the top concentration
% is set by controls: 0 for no effect and ±100 for the full control effect.

Sequence of Cytochrome P450 2C19 (Homo sapiens) (P33261 whole entry, looked up): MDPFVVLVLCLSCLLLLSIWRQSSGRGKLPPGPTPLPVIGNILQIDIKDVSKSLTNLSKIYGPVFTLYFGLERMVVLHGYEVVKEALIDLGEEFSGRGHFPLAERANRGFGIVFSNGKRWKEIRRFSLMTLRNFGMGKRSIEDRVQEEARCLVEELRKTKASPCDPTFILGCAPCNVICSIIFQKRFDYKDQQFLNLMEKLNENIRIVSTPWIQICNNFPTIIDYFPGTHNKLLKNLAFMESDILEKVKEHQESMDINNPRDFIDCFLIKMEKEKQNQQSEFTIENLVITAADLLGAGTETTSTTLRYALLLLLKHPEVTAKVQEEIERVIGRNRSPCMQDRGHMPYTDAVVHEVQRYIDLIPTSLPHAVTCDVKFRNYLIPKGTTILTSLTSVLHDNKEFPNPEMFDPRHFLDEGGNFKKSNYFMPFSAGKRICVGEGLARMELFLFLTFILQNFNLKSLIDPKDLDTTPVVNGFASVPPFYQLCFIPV

Structure (SMILES)	activity, negative = inhibition	AC50
Cc1cccc(C)c1NC(=O)[C@H](C)N	11.1% [at 25.6 µM]	–
Nc1ncnc2c1nc(-c1ccccc1)n2[C@H]1O[C@@H](CO)[C@@H](O)[C@H]1O	-0.591% [at 11.4 µM]	–
CCO/C([O-])=N/c1c[n+](N2CCOCC2)no1	-25.7% [at 25.6 µM]	–
C[C@]1(O)CC[C@H]2[C@H]3CC=C4N5CCN=C5CC[C@@]4(C)[C@H]3CC[C@@]21C	14.3% [at 11.4 µM]	–
CCCCOC1(c2ccccc2)OC(=O)c2ccccc21 (configuration not stated)	–	6.31 µM (active)
COc1ccc(-c2ccc(/C=C3\C(=O)N(c4ccccc4)N=C3c3ccccc3)o2)c([N+](=O)[O-])c1	–	2.51 µM (active)
Cc1ccc(C)c(S(=O)(=O)N2CCC(c3nc4c(nnn4Cc4ccc(F)cc4)c(=O)[nH]3)CC2)c1	–	4.47 µM (active)
Cc1ncn(-c2ccccc2O)c1C	-11% [at 11.4 µM]	–
COc1cccc(Nc2ncc3ncc(=O)n(C4CC4)c3n2)c1	-14%	–
COc1cc(OC)cc(C(=O)Nc2ccccc2C(=O)N2CCCC2)c1	–	28.2 µM (active)
O=C(O)[C@H]1C[C@H](C(=O)O)N1	29.8%	–
CCOc1cccc(/C(O)=C2/C(=O)C(=O)N(Cc3ccco3)C2c2ccncc2)c1 (configuration not stated)	–	10 µM (active)
OC(COCC1COc2ccccc2O1)CN1CCN(c2ccccc2F)CC1 (configuration not stated)	–	28.2 µM (active)
Cc1nn(CC(=O)NCc2ccccc2Cl)c(C)c1[N+](=O)[O-]	–	15.8 µM (active)
COc1ccc(C(=O)N2CCC3(CCCN(Cc4ccccc4OC)C3)CC2)cc1	-4.97%	–
CC(C)(C)S(=O)(=O)c1cnc2c(-c3ccc(F)cc3)cnn2c1N	–	11.2 µM (active)
CC(=O)OC[C@H]1O[C@@H](O/N=C(\C)CCN2CCCCc3nc(C)c(C)cc32)[C@H](OC(C)=O)[C@@H](OC(C)=O)[C@H]1OC(C)=O	-0.342% [at 11.4 µM]	–
COc1ccccc1NC(=O)CN1CCC(C(=O)c2ccc(F)cc2)CC1	–	5.01 µM (active)
C/C(CCN1CCc2nc(-c3ccccc3)c(-c3ccccc3)cc2C1)=N\O[C@@H](C)c1cn([C@@H]2COC[C@@H]2O)nn1	3.9% [at 11.4 µM]	–
COC(Cc1nnc(SC)n1-c1ccc(Cl)cc1)OC	-9.57%	–
C=CCOc1c2ccc(C(=O)NC3CCCc4ccccc43)cc2nn1C (configuration not stated)	-27.6%	–
CN1[C@@H](CC(=O)c2ccccc2)CCC[C@@H]1C[C@@H](O)c1ccccc1	15.4%	–
CCCc1c(OCCCOc2ccc(OCC(=O)O)cc2)ccc(C(C)=O)c1O	–	inactive
O=C(c1n[nH]c(=O)c2ccccc12)N1CCN(C2c3ccccc3-c3ccccc32)CC1	–	3.16 µM (active)
CCCC[C@@H]1C[C@H]1C(NC(=O)c1ccccc1)c1ccccc1 (some centres not stated)	–	0.398 µM (active)

Structure (SMILES)	activity, negative = inhibition	AC50
COCCn1c(=O)c(-c2cc(F)cc(F)c2)nc2cncnc21	-22%	–
O=C(O)c1nc(-c2ccccc2)[nH]c1C(=O)O	–	3.16 µM (active)
COc1cccc(-c2nc(NCc3cccs3)c3ccccc3n2)c1	–	3.16 µM (active)
COc1ccc(-c2nc3cnc(N4CCN(C)CC4)nc3n(Cc3ccc(F)cc3)c2=O)cc1	10.3%	–
Cc1ccc(-n2nnnc2Sc2nc([N+](=O)[O-])nn2C)cc1C	–	3.98 µM (active)
NC([N-]/N=C/c1ccccn1)=[S]=[Fe].O=S(=O)(O)O	-35.2% [at 11.4 µM]	–
O=[N+]([O-])c1cc(F)c(N2CCOCC2)cc1N1CCCCC1	–	3.98 µM (active)
Cc1ccc(NC(=O)c2cccc(N(C)C)c2)cc1NC(=O)c1ccc(O)cc1	42%	–
Fc1ccc(C(OCCCc2cnc[nH]2)c2ccc(F)cc2)cc1	–	0.00398 µM (active)
CC(=O)N1CCC2(CCCN(c3ccccc3)C2)CC1	–	25.1 µM (active)
CC(C)C(NC(=O)C12CC3CC(CC(C3)C1)C2)C(=O)NC1=NCCS1 (configuration not stated)	–	10 µM (active)
Clc1ccccc1-c1nc(NCc2cccs2)c2ccccc2n1	–	7.94 µM (active)
N#Cc1ccccc1Sc1ccccc1N	–	2.82 µM (active)
Nc1ccc(O)c(C(=O)O)c1	–	5.01 µM (active)
O=c1cc(CF)[nH]c(=S)[nH]1	16.1% [at 11.4 µM]	–
O=C(NC1CCCC1)C(c1ccsc1)N(Cc1ccccc1)C(=O)Cc1cccs1 (configuration not stated)	–	5.01 µM (active)
OCCCNCc1ccccn1	31.9% [at 11.4 µM]	–
Cc1ccccc1NC(=O)Cn1cnc2c1c(=O)n(C)c(=O)n2C	-34.6%	–
CCOc1ccc2[nH]c(=O)c(CN(CCc3ccccc3)C(=O)N3CCCC3)cc2c1	–	20 µM (active)
O=C(Nn1cc(C(=O)N2CCN(c3ccccc3F)CC2)c2ccccc2c1=O)c1cnccn1	5.4%	–
CCCNC(=O)OC[C@@H]1O[C@H](CCO/N=C(\C)CCN2CCc3nc(CC)c(CC)cc3C2)C=C[C@@H]1Oc1ccc(OC)cc1	-24.5% [at 11.4 µM]	–
Cc1cc2nnc(SCC(=O)OC(C)C)n2c2ccccc12	–	7.94 µM (active)
CCC1CCCCN1CCn1c(=S)[nH]c2cc(OC)c(OC)cc2c1=O (configuration not stated)	2.9%	–
O=C(NCCNS(=O)(=O)c1ccccc1Cl)c1cc(OCC(F)(F)F)ccc1OCC(F)(F)F	–	14.1 µM (active)
Cc1ccc(C(=O)NC2CCCCCC2)cc1N1CCCC1=O	-13.7%	–

Structure (SMILES)	activity, negative = inhibition	AC50
NCS(=O)(=O)O	8.81% [at 11.4 µM]	–
N=C(C[C@@H](O)COc1ccccc1-c1ccccc1)N1CCCCC1	–	31.6 µM (active)
C#CC[N+](CC)(CC)CC#Cc1cccc(Cl)c1	-10.1%	–
COc1ccc(NC(=O)CSc2nnc(Cc3cccn3C)n2CCc2ccccc2)c(OC)c1	–	3.16 µM (active)
CC(C)n1nnnc1SCC(=O)NCc1ccc2c(c1)OCO2	–	5.01 µM (active)
CN(Cc1ccco1)c1cc(-c2ccc3c(c2)OCO3)ncn1	–	10 µM (active)
CCOC(=O)COc1ccc(/C=C/[N+](=O)[O-])c(OCC(=O)OCC)c1	–	6.31 µM (active)
Cc1ccc(C(=N)c2ccccc2Cc2cccc3ccccc23)c2ccccc12	–	1.26 µM (active)
Cc1ccc(N(CCC#N)C(=O)CSc2ccc3c(c2)OCCO3)cc1	–	2 µM (active)
Cc1ccc(C(C)C)n1C(=O)OC(C)(C)C	4.81% [at 11.4 µM]	–
c1ccc(C(CCN2CC3CCC(CC3)C2)c2ccccc2)cc1	21% [at 11.4 µM]	–
Cc1cc(C(C)(C)C)c(OCCCN2CCOCC2)c(C(C)(C)C)c1	-2.67% [at 11.4 µM]	–
O=c1c(-c2cc(F)cc(F)c2)nc2cncnc2n1Cc1ccccc1Cl	–	1.58 µM (active)
Cc1noc(C)c1-c1ccc2ncnc(NCc3ccccc3)c2c1	–	7.94 µM (active)
COc1ccccc1C(=O)N1CCN(c2ccccn2)CC1	–	7.08 µM (active)
C=CCn1cc(/C=N\NC(=O)c2cc3c(ccc4ccccc43)o2)c2ccccc21	–	4.47 µM (active)
CCN(CC)CCN1C(=O)c2cccc3cc(N)cc(c23)C1=O	44.4% [at 11.4 µM]	–
CCC(=O)Nc1ccc(/C(C)=N\NS(=O)(=O)c2ccc(C)cc2)cc1	–	3.98 µM (active)
CC(C)CN1CC[C@@]2(CCCN(S(=O)(=O)c3ccccc3)C2)C1	-20.8%	–
CC(Sc1nnc(C(C)N(C)C)n1-c1ccc(Cl)cc1)C(=O)Nc1ccc2c(c1)OCO2 (configuration not stated)	–	22.4 µM (active)
COc1ccc(CNc2ncncc2-c2ccc(C(=O)N(C)C)cc2)c(OC)c1	–	15.8 µM (active)
CO[C@@H]1COC(=O)[C@H](Cc2ccccc2)NC(=O)C/C=C\[C@@H](C)[C@H](OC)COC(=O)[C@@H](C)NC(=O)C/C=C\[C@H]1C	10.6% [at 11.4 µM]	–
CN1CCN(c2ncc3nc(CCc4ccccc4)c(=O)n(Cc4ccc(F)cc4)c3n2)CC1	-34.9%	–
O=C(c1ccco1)N1CCC2(CC1)CN(c1ccccn1)C2	-14.5%	–
c1ccc(CNc2ccnc(-c3ccoc3)n2)cc1	–	3.98 µM (active)

Structure (SMILES)	activity, negative = inhibition	AC50
O=C(Nc1cccnc1Cl)C1c2ccccc2Oc2ccccc21	–	0.794 µM (active)
CC(=O)N1CCC[C@@]2(CCN(Cc3ccccc3)C2)C1	6.21%	–
O=C(Oc1ccccc1)N1CCC[C@@]2(CCN(c3ccncc3)C2)C1	–	5.01 µM (active)
CCOC(=O)C1=C(c2ccccc2)N=c2s/c(=C\c3ccco3)c(=O)n2C1c1cccs1 (configuration not stated)	–	2.24 µM (active)
CC(C)n1nnnc1SCC(=O)NCCc1ccccc1	–	7.94 µM (active)
CCSc1nc2ccccc2n1C(=O)/C=C\c1ccc(OC)c(OC)c1	–	7.94 µM (active)
CCOC(OCC)P(=O)(O)CCCNCc1ccc(Cl)c(Cl)c1	12.9%	–
Cc1c(CCC(C)C)c(-n2ccnc2C)n2c(nc3ccccc32)c1C#N	9.23%	–
COc1nc(C)nc(Cl)c1NC1=NCCN1	-32% [at 25.6 µM]	–
CCC(C)(C)c1ccc(Oc2cccc(C(=O)O)c2)cc1	-38.4% [at 11.4 µM]	–
Cc1noc(C)c1C(=O)N1CCC2(CCCN(C(c3ccccc3)c3ccccc3)C2)CC1	–	inactive
CCCCN(CC)C(=O)Cc1ccccc1OC	–	4.47 µM (active)
COc1ccccc1CNC(=O)CSc1nc2nc(C)cc(C)n2n1	–	10 µM (active)
COC(=O)C/C=C\[C@@H](C)[C@@H](/C=N\OC[C@@H]1O[C@H](c2ccccc2)C=C[C@@H]1Oc1ccc(OC)cc1)NS(=O)(=O)c1ccc(C)cc1	–	0.398 µM (active)
Cn1c(=O)c(-c2cc(F)cc(F)c2)nc2cnc(Oc3ccccc3)nc21	-42.9%	–
CN(C)c1ncc2ncc(=O)n(CCc3ccccc3)c2n1	–	2 µM (active)
O=C(c1ccncc1)N1CCC2(CC1)CN(Cc1cc(C(F)(F)F)cc(C(F)(F)F)c1)C2	3.88%	–
Cc1cc(C)c2c(-n3cccc3)n[nH]c2n1	–	5.01 µM (active)
FC(F)(F)c1nc2nc(Cl)c(Cl)nc2n1CCCN1CCOCC1	-10.6% [at 11.4 µM]	–
O=C(O)c1cccc(OCCO)c1	13.7% [at 11.4 µM]	–
CCCNC1CCS(=O)(=O)C1 (configuration not stated)	3.5%	–
Nc1ccc(-c2ccc(Nc3cc(S(=O)(=O)O)c(N)c4c3C(=O)c3ccccc3C4=O)cc2)c(S(=O)(=O)O)c1	-36% [at 11.4 µM]	–
